The text below walks through data of PubChem BioAssay (NCI).

Among the test systems are SK-MEL-2 melanoma; EKVX NSCLC; SN12C renal; UO-31 renal; TK-10 renal; ACHN renal; A498 renal; CCRF-CEM leukemia; MOLT-4 leukemia; SR leukemia; RPMI-8226 leukemia; OVCAR-8 ovarian; OVCAR-5 ovarian; OVCAR-4 ovarian; IGROV1 ovarian; OVCAR-3 ovarian; HS 578T breast; NCI/ADR-RES ovarian; SK-OV-3 ovarian; CAKI-1 renal.
Assay in all cases: NCI-60 one-dose screen, 48 h (100 = growth as untreated, 0 = no growth, -100 = all killed)
What all share (conditions): 10 µM unless noted

Compounds without any hit were thinned out: in the full panel of roughly 83,000, 20% have a hit.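 Cells were grown in 96-well plates and exposed to the test compound at a single concentration for 48 hours; results are reported as percent growth, with values below 10 considered active.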 Values without a mark were called inactive. Active and inactive are the calls of the source.

On to `CSCCC(NC(=O)C(Cl)Cl)C(=O)O` (stereo not given), for which the growth was 102% in the test on SK-MEL-2 melanoma; 90.2% with EKVX NSCLC; 97.5% in the test with SN12C renal; 96.3% with UO-31 renal; 94.1% with TK-10 renal; 101% in the test on ACHN renal. The growth in the test on A498 renal is 108%; in the test with CCRF-CEM leukemia it was 97.7%; with MOLT-4 leukemia it was 90.5%; in the test on SR leukemia it was 91.5%; in the test with RPMI-8226 leukemia, 101%; in the test with OVCAR-8 ovarian, 96.7%. The growth is 94.7% with OVCAR-5 ovarian; 115% with OVCAR-4 ovarian; 105% in the test on IGROV1 ovarian; 106% with OVCAR-3 ovarian; 97.8% with HS 578T breast; 106% in the test on NCI/ADR-RES ovarian.

For `BrCc1cccc(C[P+](c2ccccc2)(c2ccccc2)c2ccccc2)c1`, the growth was 70.4% in the test with SK-MEL-2 melanoma; 44.6% in the test on EKVX NSCLC; 57.7% in the test with SN12C renal; 70.7% in the test with UO-31 renal; 90.8% with TK-10 renal; 82.7% with ACHN renal. The growth with A498 renal was 84.1%; in the test on CCRF-CEM leukemia, 36.1%; with MOLT-4 leukemia, 84.9%; in the test with SR leukemia, 50.3%; with RPMI-8226 leukemia, 22.6%; with OVCAR-8 ovarian, 29.2%. For the same compound, the growth in the test with OVCAR-5 ovarian was 81.2%; in the test on OVCAR-4 ovarian, 36.8%; in the test with SK-OV-3 ovarian, 90.2%; in the test with IGROV1 ovarian, 38.8%; with OVCAR-3 ovarian, 14.2%; in the test with NCI/ADR-RES ovarian, 111%.

On to `C=CC(=O)OC1CCC(C(C)(C)CC)CC1` (stereo not given), for which the growth in the test on SK-MEL-2 melanoma was 108%; in the test with EKVX NSCLC it was 117%; in the test on SN12C renal, 103%; in the test with UO-31 renal it was 83.9%; in the test on TK-10 renal, 101%; with ACHN renal, 110%. In addition, the growth with A498 renal is 87.2%; with CCRF-CEM leukemia, 106%; in the test on MOLT-4 leukemia, 107%; in the test on SR leukemia, 98.9%; in the test with RPMI-8226 leukemia, 103%; in the test with OVCAR-8 ovarian, 107%. Further, the growth with OVCAR-5 ovarian is 103%; in the test with OVCAR-4 ovarian, 105%; with SK-OV-3 ovarian, 111%; in the test with IGROV1 ovarian it was 117%; with OVCAR-3 ovarian it was 109%; with HS 578T breast, 101%. Further, the growth with NCI/ADR-RES ovarian was 105%.

In the case of `C1Cc2onc(-c3noc4c3CCC4)c2C1`, the growth in the test with SK-MEL-2 melanoma is 124%; in the test with EKVX NSCLC, 104%; with SN12C renal, 96.2%; in the test on UO-31 renal, 87.9%; with TK-10 renal it was 105%; in the test with ACHN renal it was 114%. The growth in the test with A498 renal is 136%; with CCRF-CEM leukemia, 101%; in the test with MOLT-4 leukemia, 110%; in the test with SR leukemia it was 99.1%; with RPMI-8226 leukemia it was 113%; in the test on OVCAR-8 ovarian it was 110%. Moreover, the growth in the test on OVCAR-5 ovarian is 103%; with OVCAR-4 ovarian it was 105%; in the test with SK-OV-3 ovarian it was 106%; in the test with IGROV1 ovarian, 114%; in the test with OVCAR-3 ovarian, 115%; in the test on HS 578T breast, 114%. For the same compound, in the test with NCI/ADR-RES ovarian, the growth is 115%.

Consider `COc1c(CNC(=O)CCl)cc2[nH]c(C)cc2c1CNC(=O)CCl`, for which the growth in the test with SK-MEL-2 melanoma was 54.9%; in the test on EKVX NSCLC it was 65.1%; with SN12C renal, 53.7%; with UO-31 renal, 60.7%; with TK-10 renal, 74.1%; in the test with ACHN renal, 37.3%. For the same compound, the growth in the test on A498 renal was 84.4%; with CCRF-CEM leukemia it was 25.6%; in the test on MOLT-4 leukemia it was 51%; in the test with SR leukemia it was 34.9%; in the test on RPMI-8226 leukemia it was 58.5%; with OVCAR-8 ovarian, 53%. For the same compound, the growth with OVCAR-5 ovarian is 96.7%; with OVCAR-4 ovarian, 45.3%; with SK-OV-3 ovarian it was 70.3%; in the test on IGROV1 ovarian, 33.8%; in the test with OVCAR-3 ovarian, 30.9%; with NCI/ADR-RES ovarian it was 118%.

`CCC(=O)Oc1ccc2ccccc2c1`: the growth with SK-MEL-2 melanoma was 95.2%; in the test with EKVX NSCLC, 95.7%; in the test on SN12C renal it was 91%; in the test on UO-31 renal, 71.6%; in the test with TK-10 renal, 105%; in the test with ACHN renal, 98.7%. For the same compound, the growth is 82.7% in the test with A498 renal; 89.8% in the test on CCRF-CEM leukemia; 99% in the test on MOLT-4 leukemia; 106% with SR leukemia; 100% in the test on RPMI-8226 leukemia; 100% in the test on OVCAR-8 ovarian. For the same compound, the growth is 103% with OVCAR-5 ovarian; 101% with OVCAR-4 ovarian; 98.9% in the test on SK-OV-3 ovarian; 106% with IGROV1 ovarian; 108% in the test with OVCAR-3 ovarian; 81% with HS 578T breast. For the same compound, the growth with NCI/ADR-RES ovarian is 96.8%.

With `CCNCC(C)(C)O`, the growth in the test on SK-MEL-2 melanoma was 107%; in the test on EKVX NSCLC it was 99.6%; in the test on SN12C renal it was 101%; in the test with UO-31 renal it was 83.6%; with TK-10 renal it was 108%; in the test with ACHN renal, 110%. The growth in the test with CAKI-1 renal is 99.1%; in the test with CCRF-CEM leukemia, 106%; with MOLT-4 leukemia, 99.2%; with RPMI-8226 leukemia, 107%; in the test with OVCAR-8 ovarian, 106%; in the test on OVCAR-5 ovarian, 100%. For the same compound, the growth was 98.7% in the test on OVCAR-4 ovarian; 110% in the test with SK-OV-3 ovarian; 112% in the test with IGROV1 ovarian; 117% in the test on OVCAR-3 ovarian; 113% in the test with HS 578T breast; 102% in the test on NCI/ADR-RES ovarian.

On to `CC(C)N1CC(=O)N2CSCC2C1=O` (stereo not given), for which the growth with SK-MEL-2 melanoma is 115%; in the test on EKVX NSCLC, 105%; in the test on SN12C renal, 107%; in the test with UO-31 renal, 96.5%; with TK-10 renal it was 109%; in the test with ACHN renal, 109%. The growth with A498 renal is 123%; in the test on CCRF-CEM leukemia, 107%; with MOLT-4 leukemia, 111%; in the test with SR leukemia it was 114%; with RPMI-8226 leukemia, 109%; in the test on OVCAR-8 ovarian it was 106%. Also, the growth with OVCAR-4 ovarian is 123%; in the test on SK-OV-3 ovarian it was 116%; with IGROV1 ovarian it was 111%; with OVCAR-3 ovarian it was 104%; with HS 578T breast, 98.7%; with NCI/ADR-RES ovarian, 109%.

Turning to `Cn1c(=O)c2nc3c(=O)n(C)c(=O)n(C)c3nc2n(C)c1=O`, the growth was 110% in the test on SK-MEL-2 melanoma; 93.9% in the test on EKVX NSCLC; 106% in the test on SN12C renal; 82.1% in the test on UO-31 renal; 128% in the test with TK-10 renal; 101% in the test with ACHN renal. The growth was 126% with A498 renal; 104% with CCRF-CEM leukemia; 84.9% in the test with MOLT-4 leukemia; 82.5% in the test on SR leukemia; 108% with OVCAR-8 ovarian; 91.1% in the test on OVCAR-5 ovarian. Moreover, the growth in the test on OVCAR-4 ovarian was 108%; with SK-OV-3 ovarian, 97%; with IGROV1 ovarian, 106%; in the test on OVCAR-3 ovarian it was 107%; with HS 578T breast, -27.8% (active); in the test with NCI/ADR-RES ovarian, 97%.
